Measured values taken from PubChem BioAssay (NCATS).
Values joined by “and” are separate entries in the source; they are usually repeats but may differ in a detail not shown here. Equal entries are not always repeated. Active and inactive are the calls of the source. Calls come from the whole dose curve; as a rule, active = well fitted activation curve with a large enough effect; inconclusive = small, poorly fitted or top-dose-only effect; inactive = no such curve, though single readings can be large or run the other way.

These compounds were tested against Cytochrome P450 3A4 (Homo sapiens) (UniProt P08684) (assay: qHTS Assay for Activators of Cytochrome P450 3A4 (AID 885; note: nearly all actives have a fitted effect of over 65% in size)). Conditions: recombinant CYP3A4, Luciferin-PPXE luminescence, 60 min; series mostly up to 57.1 µM.
Cytochrome P450 3A4 (Homo sapiens), sequence (P08684 whole entry, looked up): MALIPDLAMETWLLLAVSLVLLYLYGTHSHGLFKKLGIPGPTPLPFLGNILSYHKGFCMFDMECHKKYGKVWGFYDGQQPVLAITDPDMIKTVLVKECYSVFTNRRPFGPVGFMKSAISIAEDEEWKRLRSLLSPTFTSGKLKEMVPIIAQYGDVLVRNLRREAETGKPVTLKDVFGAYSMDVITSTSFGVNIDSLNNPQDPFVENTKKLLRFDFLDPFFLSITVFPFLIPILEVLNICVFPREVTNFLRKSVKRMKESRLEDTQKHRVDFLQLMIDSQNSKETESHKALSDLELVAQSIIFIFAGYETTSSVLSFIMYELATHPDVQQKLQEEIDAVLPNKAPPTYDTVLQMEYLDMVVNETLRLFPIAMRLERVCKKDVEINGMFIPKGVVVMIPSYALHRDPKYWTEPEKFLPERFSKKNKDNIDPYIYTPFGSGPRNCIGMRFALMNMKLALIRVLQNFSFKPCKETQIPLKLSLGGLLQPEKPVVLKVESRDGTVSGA
How it was run: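 Signal was normalized against complete inhibition by 57 uM ketoconazole. The reaction used 20nM CYP3A4 with 25uM Luciferin-PPXE, 10-min compound preincubation and a 60-min NADPH-supported step at RT.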

Potency, inactive:
COC(=O)c1ccc(C23CC4(C2)[C@H](CN(C)[C@@H]4c2ccccc2)C3c2ccc(Cl)nc2)cc1 (stereo partly specified)
COc1cc(/C=C/C(=O)c2cccs2)cc(OC)c1OC
Nc1cc(=O)[nH]c(=O)n1Cc1ccccc1
COC(=O)[C@@H]1C[C@@]2(O)[C@H](O)[C@H](O)[C@H](O)C[C@H]2N1Cc1c(F)cccc1Cl
COC(=O)c1cccc(C23CC4(C2)[C@H](CN(Cc2ccc(C(F)(F)F)cc2)[C@@H]4c2ccccc2)C3c2ccc(Cl)nc2)c1 (stereo partly specified)
FC(F)(F)c1ccc(C2[C@H]3CN(Cc4ccc(-c5ccccc5)cc4)[C@H](c4ccccc4)C34CC2(c2ccccc2)C4)cc1 (stereo partly specified)
CCC1=C2CC[C@H]3C(=O)N(CC(=O)OC)C(=O)[C@H]3[C@H]2[C@@]2(C)C(=NCC(=O)OC)OC(=O)N2C1=O

Activity change, positive = activation, inactive:
CC(C)(C)N1C(=O)[C@H]2[C@H]3[C@H](O)[C@H](O)C/C(=N/OC[C@@H](O)COCc4ccco4)[C@H]3CC[C@@H]2C1=O -30.9% [at 11.4 µM]
CO[C@H]1COC(=O)C/C=C\[C@H](C)[C@H](OC)COC(=O)[C@@H](C)COC(=O)C/C=C\[C@@H]1C -30.8% [at 11.4 µM] and -38.4% [at 11.4 µM]
CO[C@H]1COC(=O)C/C=C\[C@@H](C)[C@H](OC)COC(=O)CCC[C@@H]1C -58.3% [at 11.4 µM]
CC(C)=CCC/C(C)=C/CO/N=C1/C[C@@H](O)[C@@H](O)[C@@H]2[C@H]3C(=O)N(c4ccc(F)cc4F)C(=O)[C@@H]3CC[C@H]12 -35.2% [at 11.4 µM]
